SMILES strings stand for the structures. The campaign covered roughly 63,000 compounds. About 1,100 (1.7%) were called active. Only a selection was taken, and actives are over-represented in it overall. Measured potencies and affinities stand elsewhere. Unmarked numbers belong to inactive results. Cut-off read from the data, not from the text of the source: active = cytotoxicity above about 50%; inactive = the rest.

The test can be described thus: cytotoxicity in HPDE-C7 cells, cell-based, fluorescence, HTS (AID 430).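 Note: cells exposed to compound for 48 hours before viability readout; 0% = vehicle and 100% = reference cytotoxic drug.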 As to conditions: HPDE-C7 pancreatic duct cells viability, at 10 µM, stronger effect = higher value.
In the case of `Cc1cc(Nc2cc(C)on2)n2ncnc2n1`, the cytotoxicity is 1.6%.
With `CCOc1ccc(S(=O)(=O)N2Cc3ccccc3CC2C(=O)NCCCn2ccnc2)cc1` (centres undefined), the cytotoxicity was 1.9%.
`Cc1ccc2oc(=O)cc(CN3CCC(C)CC3)c2c1`: the cytotoxicity is 0.7%.
The value for `O=C(NC1CCCCC1)N1CCCCCC1` was -4%.
The figure for `CCCN(C(=O)Cc1nc(N)n[nH]1)C1(C(=O)Nc2c(C)cccc2C)CCCCC1` is -7.4%; for `Clc1ccc(OCCn2ccnc2)c(Cl)c1` it is -13.9%; for `CCCc1nc2sc3c(SCC(=O)NCc4ccco4)ncnc3c2c2c1CCC2` it is 59% (active).
As for `COc1ccc(-n2c3c(cc(C(=O)Nc4ccc5c(c4)C(=O)NC5=O)c2=O)C(=O)CCC3)cc1`, the cytotoxicity was 58.8% (active).
On to `COCc1nc(-c2cc(OC)c(OC)c(OC)c2)no1`, for which the cytotoxicity was -19%.
The figure for `CCC(=O)Nc1c(C#N)c2nc3ccccc3nc2n1-c1ccccc1C` is 2.9%; for `O=C(O)C1C2C=CC(C2)C1C(=O)NCc1ccoc1` (centres undefined) it is -8.3%; for `O=C(c1cc(-c2ccc3c(c2)OCO3)on1)N1CCN(c2ccccc2)CC1` it is 20.6%.
For `O=C(CSc1ncnc2c1oc1ccccc12)Nc1cccc(C(F)(F)F)c1`, the cytotoxicity was 2.9%.
In the case of `COc1ccc(N2CCN(c3ncnc4c3cnn4-c3ccc(C)cc3C)CC2)cc1`, the cytotoxicity was 0.4%.
Consider `COC(=O)CSc1ncnc2c1sc1nc(-c3ccco3)c3c(c12)CC(C)(C)OC3`, for which the cytotoxicity was 15%.
As for `O=C(Nc1ccc2oc(-c3cccnc3)nc2c1)c1cccnc1`, the cytotoxicity was 7.7%.
The value for `COC(=O)CS(=O)(=O)c1nnc([C@H](Cc2ccccc2)NC(=O)OC(C)(C)C)o1` was -7.1%; that for `CCOC(=O)N1CCN(C(=O)c2cn(-c3ccc(C)c(C)c3)c(=O)c3ccccc23)CC1` was -9.4%; that for `OCC1OC(n2nc3ccccc3n2)C(O)C(O)C1O` (centres undefined) was -4.3%.
On to `CC1CN(c2nc3ccccn3c(=O)c2/C=C(\C#N)S(=O)(=O)c2ccccc2)CC(C)O1` (centres undefined), for which the cytotoxicity is -12.3%.
For the compound `CCn1c2ccccc2c2cc(/C=N/n3cnnc3)ccc21`, the cytotoxicity is 10.8%.
The value for `CC(C)Cn1c(=O)c(C(=O)Nc2cnccn2)c(O)c2ccccc21` was 29.3%; that for `CCOC(=O)N1CCN(Cc2nc3c(c(=O)[nH]c(=O)n3C)n2Cc2cc(C)ccc2C)CC1` was -12.2%.
Consider `CCN(CC)c1ccc2cc(C(=O)Nc3ccccn3)c(=O)oc2c1`, for which the cytotoxicity was 9.8%.
`O=C(O)CCC(=O)N1CCc2cc(S(=O)(=O)NC3CCCc4ccccc43)ccc21` (centres undefined): the cytotoxicity is 3.4%.
`O=C(NCc1cccnc1)C1CC(=O)N(c2ccc(Cl)cc2)C1` (centres undefined): the cytotoxicity is -7%.
The value for `COC(=O)CN1C(=O)C(O)(CC(=O)c2ccc(C)cc2)c2ccccc21` (centres undefined) was -28.9%; that for `COC(=O)c1cccc(S(=O)(=O)N(Cc2ccco2)Cc2cc3ccc(OC)cc3[nH]c2=O)c1` was -2.3%.
For the compound `COc1ccc2c(c1)sc1nc(-c3ccccc3)cn12`, the cytotoxicity is 53.2% (active).
In the case of `O=C(CN(Cc1ccco1)C(=O)CNS(=O)(=O)c1ccc(Cl)cc1)NCc1ccc(F)cc1`, the cytotoxicity was 70% (active).
`CCOC(=O)CSC1=C(C#N)C(c2ccc(F)cc2)C(C(C)=O)=C(C)N1` (centres undefined): the cytotoxicity is 0.3%.
On to `CN(c1ccc(O)cc1)c1nc(-c2ccccc2)cs1`, for which the cytotoxicity is 8%.
Regarding `O=C(Oc1ccc(Br)cc1)C1CC(=O)N(c2ccc(F)cc2)C1` (centres undefined), the cytotoxicity was -2.4%.
Turning to `O=c1[nH]c2ccccc2n1CCCOc1ccccc1`, the cytotoxicity is 5%.
The value for `COC(=O)c1ccc(OC(=O)c2ccc(OC)c(OC)c2)c(OC)c1` was 4.3%.
Turning to `COCCNC(=O)CN(CC1CCCO1)C(=O)CCC(=O)Nc1ccccn1` (centres undefined), the cytotoxicity was -5.6%.
Consider `COc1ccc2nc(SCC(N)=O)[nH]c2c1`, for which the cytotoxicity is -19.2%.
Consider `O=C(Oc1cc(=O)oc2ccccc12)c1ccco1`, for which the cytotoxicity is 14.1%.
The value for `CCCOc1ccc(CSc2nnc(CCC)n2N)cc1` was -13.5%; that for `Cc1cc(C)c2c(CN3CCN(C/C=C/c4ccccc4)CC3)cc(=O)oc2c1` was 69.9% (active).
The value for `CCCCCCOC(=O)C(C#N)c1nc2ccccc2nc1N1CCN(C)CC1` (centres undefined) was 64.2% (active).
The figure for `c1ccc2oc(NC3=NCN(CC4CCCO4)CN3)nc2c1` (centres undefined) is -19.3%; for `Cn1c(N2CCN(c3ccccn3)CC2)nc2c1c(=O)n(Cc1ccccc1Cl)c(=O)n2C` it is -12.8%; for `O=C(Cn1nnc(-c2ccccc2NC(=O)c2cccs2)n1)Nc1ccccc1` it is -6.9%.
Consider `Cn1c(N2CCN(c3ccccn3)CC2)nc2c1c(=O)n(Cc1ccc(Cl)cc1)c(=O)n2C`, for which the cytotoxicity is 66.4% (active).
For `CC(NC(=O)CC12CC3CC(CC(C3)C1)C2)C(=O)O` (centres undefined), the cytotoxicity is 3%.
As to `CCOC(=O)C1CCCN(c2c(NCC3CCCO3)c(=O)c2=O)C1` (centres undefined), the cytotoxicity was -11.3%.
In the case of `Cc1c(NC(=O)c2cc(-c3ccccc3)on2)c(=O)n(-c2ccccc2)n1C`, the cytotoxicity was -4.6%.
The value for `CC(=O)N1c2c(cc(Br)cc2S(=O)(=O)NCC2COc3ccccc3O2)CC1C` (centres undefined) was 13.1%; that for `CC1=C(C(=O)N(C)C)C(c2ccc(Cl)c(Cl)c2)NC(=O)N1` (centres undefined) was -1.2%.
On to `O=C1c2ccccc2NC(c2ccccn2)N1c1ccc(Cl)cc1` (centres undefined), for which the cytotoxicity is -4.1%.
With `CCOC(=O)c1sc(NC(=O)c2c(C)nn(Cc3ccccc3)c2C)cc1C`, the cytotoxicity was 72.7% (active).
`O=C(NCc1ccc(Cl)c(Cl)c1)c1ccco1`: the cytotoxicity is -4.6%.
Take `N#CC1=C(N)S[C@H](C(=O)C23CC4CC(CC(C4)C2)C3)[C@H]1c1ccncc1`: the cytotoxicity was -14.7%.
Take `Cc1nnc(SCCn2c(N3CCN(C)CC3)nc3c2c(=O)[nH]c(=O)n3C)s1`: the cytotoxicity is -9.1%.
Consider `CCC(C)(NC(=O)c1ccc(=O)[nH]c1)C(=O)NC1CCCC1` (centres undefined), for which the cytotoxicity was -7%.
In the case of `Clc1ccc(C2=Nn3c(nnc3-c3n[nH]c4c3CCC4)SC2)cc1Cl`, the cytotoxicity was 76.8% (active).
As for `CCOC(=O)n1ccc(C(=O)Nc2ccccc2F)n1`, the cytotoxicity is -0.9%.
As for `CCOC(=O)N1CCN(C(=O)c2cc3sccc3n2C)CC1`, the cytotoxicity was -9.1%.
The value for `O=C(NCCCn1ccnc1)c1cn(-c2ccccc2)nc1-c1ccccc1` was -1.6%; that for `COc1cc(C2c3c(-c4cc(C)cc(C)c4O)n[nH]c3C(=O)N2CCCO)cc(OC)c1OC` (centres undefined) was 0.6%.
The figure for `O=C(CSc1nnc(NCc2ccccc2)s1)c1ccco1` is -4.8%; for `Oc1ccc(CNc2ccccc2)c2cccnc12` it is 34.7%.
Turning to `Cc1ccccc1OCc1nc(-c2ccccc2)no1`, the cytotoxicity was -12.2%.
In the case of `Cn1c(=O)c(-c2ccccc2)nn2c3ccccc3nc12`, the cytotoxicity is -4.7%.
The value for `Nc1nc(CSc2ncn(-c3ccccc3)n2)cs1` was 15.3%; that for `CC(=O)N1CCc2cc(S(=O)(=O)CCC(=O)NCc3ccc4c(c3)OCO4)ccc21` was -4.4%.
With `COc1ccc(-c2oc(/N=C/N3CCOCC3)c(C#N)c2-c2ccc(OC)cc2)cc1`, the cytotoxicity is -7.7%.
For the compound `Cc1csc(NC(=O)CSc2nc(C)cs2)n1`, the cytotoxicity is 3.7%.
